Molecules are shown by their SMILES. “And” between values parts separate entries of the source, which are not always exact repeats. Identical values can stand only once. The source made the active and inactive calls. The calls were made as follows: active = hit-call score of the fitted dose curve at least 0.9, where 1 is the maximum; inactive = score below 0.9.

Read-out in the assay: Matrix Metallopeptidase 9 (MMP9), MMP9 (gene 4318)
Kind of assay: BSK_KF3CT_MMP9: BioMAP Diversity Plus: KF3CT Assay for Matrix Metallopeptidase 9 (MMP9) Biomarker Activity (AID 2283074). The note with it: primary human keratinocytes with fibroblasts; actives raise or lower the signal. The procedure: BSK_KF3CT is a cell-based, multiplexed-readout assay that uses keratinocytes and foreskin fibroblasts, a human skin primary cell co-culture, with measurements taken at 24 hours after chemical dosing in a 96-well plate.BSK_KF3CT_MMP9 is an assay component measured in the BSK_KF3CT assay. It measures MMP-9 antibody related to regulation of gene expression using ELISA technology.Data from the assay component BSK_KF3CT_MMP9 was analyzed into 1 assay endpoint. This assay endpoint, BSK_KF3CT_MMP9, was analyzed with bidirectional fitting relative to DMSO as the negative control and baseline of activity. Using a type of binding reporter, gain or loss-of-signal activity can be used to understand changes in the signaling as they relate to the gene MMP9. Furthermore, this assay endpoint can be referred to as a primary readout, because this assay has produced multiple assay endpoints where this one serves a signaling function. To generalize the intended target to other relatable targets, this assay endpoint is annotated to the protease intended target family, where the subfamily is matrix metalloproteinase.
The levels of cell surface (or secreted, indicated by the prefix "s") biomarker endpoints were measured by ELISA. Overt cytotoxicity to cells in confluent adherent cultures (all systems other than the BT system) was assessed by measuring total protein levels using sulforhodamine B (SRB) staining in parallel cultures at the time of biomarker measurements, indicated as SRB endpoints. For proliferation assays for adherent cell types, individual cell types are cultured at sub-confluence and relative cell numbers quantified by SRB staining at time points optimized for each system (48 h: 3C and CASM3C systems; 72 h: BT and HDF3CGF systems; 96 h: SAg system). SRB was performed by staining cells with 0.1% SRB after fixation with 10% TCA and reading wells at 560 nm.Viability and proliferation of PBMC (T cells) was quantified by Alamar Blue reduction for the SAg and BT systems. For PBMC viability (referred to as PBMC Cytotoxicity within the assay endpoint names), cells were plated (75,000/well in a 96-well plate) and then chemical samples added for 1 h before addition of activators, SEB and TSST-1 (20 ng/mL final concentration each). Cells were incubated for 90 h. Then, Alamar Blue (20 uL/well) (Invitrogen, Cat DAL1100) was added for 6 h, and the plates were read with a fluorescence microplate reader at 546/580 nm (excitation/emission). For PBMC proliferation, cells were plated and activated as above but incubated for only 16 h prior to addition of Alamar Blue. Plates were read after 6 h.
In the case of `CCCCC=O`, the result was inactive. For the compound `Oc1c(Cl)cc(Cl)cc1Sc1cc(Cl)cc(Cl)c1O`, the AC50 – broadly, the midpoint of the concentration-response curve, whichever way the signal moves – is 1.88 µM (active) and 2.08 µM (active). `OCC(CO)(CBr)CBr`: the result was inactive. Same read-out and setting: then `O=C1c2ccc(O)c(O)c2C(=O)c2c(O)ccc(O)c21`, with “inactive”. Turning to `C=CC(C)(CCC=C(C)C)OC(C)=O` (stereo not given), the AC50 is 30.4 µM (active). The same measure, in the same setting: then `CCCCCCCCCCCCOS(=O)(=O)O`, with 30.9 µM (active).

Consider `O=C(NCc1ncc(C(F)(F)F)cc1Cl)c1c(Cl)cccc1Cl`, for which the outcome was inactive.

With `CCCCCc1ccc(O)cc1`, the AC50 was 20 µM (active). As for `O=P(O)(O)CCC(F)(F)C(F)(F)C(F)(F)C(F)(F)C(F)(F)C(F)(F)F`, the result was inactive. In the case of `Cc1cccc2c1ccc1ccccc12`, the outcome was inactive. Consider `Oc1cc2ccccc2cc1O`, for which the result was inactive. The same measure, in the same setting: as for `O=C(CCCN1CCC(O)(c2ccc(Cl)cc2)CC1)c1ccc(F)cc1`, the entry is “inactive”; as for `CN(Cc1cnc2nc(N)nc(N)c2n1)c1ccc(C(=O)N[C@@H](CCC(=O)O)C(=O)O)cc1`, “inactive”; as for `O=C(c1ccccc1)c1ccccc1`, “inactive”.

For the compound `C[C@]12CC[C@@H]3c4ccc(O)cc4CC[C@H]3[C@@H]1C[C@@H](O)[C@@H]2O`, the result was inactive. The same measure, in the same setting: as for `O=C(NO)c1ccccc1`, the entry is “inactive”; as for `Cc1ccc(N=Nc2c(O)ccc3ccccc23)c(C)c1`, “inactive”; as for `CCCCCCCCCCCCCCC`, “inactive”.

Turning to `OCC(F)(F)C(F)(F)C(F)(F)C(F)(F)C(F)(F)C(F)(F)C(F)(F)C(F)(F)C(F)(F)C(F)(F)C(F)(F)F`, the result was inactive.

On to `COc1cccc(O)c1`, for which the outcome was inactive. On to `O=C(O)CCC(F)(F)C(F)(F)C(F)(F)C(F)(F)C(F)(F)C(F)(F)F`, for which the outcome was inactive. For `COC1=CC(=O)C[C@@H](C)[C@]12Oc1c(Cl)c(OC)cc(OC)c1C2=O`, the AC50 was 0.572 µM (active).

As to `OCCN1CN(CCO)CN(CCO)C1`, the outcome was inactive. With `CN(C)c1ccc(C(=C2C=CC(=[N+](C)C)C=C2)c2ccccc2)cc1`, the AC50 was 0.0207 µM (active). Still for that read-out and setting: then `O=C(O)C(F)(F)OC(F)(F)C(F)(F)OC(F)(F)C(F)(F)OC(F)(F)C(F)(F)C(F)(F)C(F)(F)F`, with 8.13 µM (active) and 8.24 µM (active).

Turning to `CCCCC(CC)C(=O)OCCOCCOCCOCCOC(=O)C(CC)CCCC` (stereo not given), the result was inactive. With `CCCCCCCCCCCC`, the AC50 is 6.78 µM (active) and 7.3 µM (active).

For the compound `CC(C)(C)c1ccc(O)c(O)c1`, the AC50 was 20 µM (active).

Turning to `CCCCc1oc2ccccc2c1C(=O)c1cc(I)c(OCCN(CC)CC)c(I)c1`, the AC50 was 6.54 µM (active). Turning to `Oc1ccc(Cc2ccccc2O)cc1`, the result was inactive. Regarding `C=COC(=O)C(C)(C)CCCCCC`, the AC50 is 33 µM (active). With `CCOC(=O)CN[C@@H](C(=O)N1CC[C@H]1C(=O)NCc1ccc(/C(N)=N/O)cc1)C1CCCCC1`, the outcome was inactive. On to `O=C(CC(=O)C(F)(F)C(F)(F)C(F)(F)F)c1cccs1`, for which the AC50 was 2.38 µM (active) and 4.67 µM (active). Take `Cc1[nH]nc2c1N=C(c1ccccc1Cl)c1cc([N+](=O)[O-])ccc1N2`: the AC50 was 4.48 µM (active).

As to `CCC(C)c1ccccc1O` (stereo not given), the result was inactive. For `NC(=NCCCCCCN=C(N)/N=C(\N)Nc1ccc(Cl)cc1)/N=C(\N)Nc1ccc(Cl)cc1`, the AC50 is 2.67 µM (active). On to `COCN(COC)c1nc(N(COC)COC)nc(N(COC)COC)n1`, for which the outcome was inactive. Regarding `Clc1ccc(Nc2nnc(Cc3ccncc3)c3ccccc23)cc1`, the AC50 is 7.58 µM (active). Regarding `COc1cc(OC)nc(NC(=O)NS(=O)(=O)Nc2ccccc2C(=O)N(C)C)n1`, the result was inactive. With `CS(=O)(=O)c1ccc([C@@H](CC2CCCC2)C(=O)Nc2cnccn2)cc1Cl`, the result was inactive.
